Compounds without any hit were thinned out: in the full panel of roughly 83,000, 20% have a hit.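 Percent growth is the endpoint: 0 to 100 indicates growth inhibition (40 means 60% inhibition), 0 means no net growth, and negative values indicate cell death.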 Unmarked numbers belong to inactive results. Activity calls are given as the source filed them.
test system: A498 renal; experiment: NCI-60 one-dose screen, 48 h (100 = growth as untreated, 0 = no growth, -100 = all killed); conditions: 10 µM
Method: Growth inhibition of the A498 human tumor cell line is measured as a screen for anti-cancer activity. Cells are grown in 96 well plates and exposed to the test compound for 48 hours. Compounds are tested at a single concentration, which is 10^-5 M for most compounds. The reported endpoint is percent growth (GI% or GIPRCNT), where numbers from 0 - 100% represent growth inhibition, and numbers from -100% - 0 represent cell death. For example, a value of 40 represents 60% growth inhibition. A value of 0 means no net growth occurred over the course of the experiment. A value of -40 indicates 40% of cells at the beginning of the experiment died by the end of the experiment. A value of -100 means all cells are dead at the end of the experiment.
NCI-60 Human Tumor Cell Lines Screen was performed using the standard one-dose NCI protocol, which is described in more detail at https://dtp.cancer.gov/discovery_development/nci-60/default.htm.
Compounds with GIPRCNT values below 10 were considered active. Activity score was based on GIPRCNT using the following formula: […]
Score is 0 for GIPRCNT values of 100 or above, 50 for GIPRCNT values of 0, and 100 for GIPRCNT values of -100.

First: Nc1nc2c(F)c(F)c(F)c(F)c2s1
Second: N#Cc1c(Cl)nc(SCc2ccc(F)cc2)nc1-c1ccc(F)cc1
The growth of the first is lower: 114% for the first, 115% for the second.

Going from `O=C(N/C(=C1/OCCN1Cc1ccccc1)[P+](c1ccccc1)(c1ccccc1)c1ccccc1)c1ccccc1` to `N#Cc1ccc(-c2nn(-c3ccc(C(=O)O)cc3)cc2CNc2ccc(Oc3ccccc3)cc2)cc1`, the growth falls from 83% to 73%.

Going from `O=C(CSc1nnc(-c2c[nH]c3ccccc23)n1-c1ccccc1)Nc1ccc(C(=O)/C=C/c2ccc(Br)cc2)cc1` to `O=C(CSc1nnc(-c2c[nH]c3ccccc23)n1-c1ccccc1)c1ccc(Br)cc1`, the growth falls from 106% to 36%.

Going from `C/C(=C\CSc1ccccc1C(=O)O)CCCC(C)CCCC(C)CCCC(C)C` (stereo not given) to `CCCCSc1nc(Nc2ccc(/C(C)=N/NC(N)=S)cc2)c(C#N)c(-c2ccccc2)n1`, the growth falls from 97.4% to 42.1%.

First: CC1(c2ccccc2)NC(=O)N(CC(=O)Nc2ccc(C(=O)/C=C/C=C/c3ccccc3)cc2)C1=O (stereo not given)
Second: Cc1ccc(NCC(=O)Nn2c(COc3ccccc3)nc3ccccc3c2=O)cc1
The growth of the first is lower: 70.6% for the first, 91.9% for the second.

Compared with `CC(=O)c1ccc(NC(=O)NCn2c(=O)[nH]c3ccccc3c2=O)cc1`, `O=C(Nc1ccc(OCC(=O)c2ccccc2)cc1)Nc1ccc(Cl)c(C(F)(F)F)c1` is lower in growth: 98.1% for the first, 17.1% for the second.

Compared with `COc1cc(OC(F)(F)F)ccc1C(=O)Nc1sc2c(c1C#N)CCC(=O)C2`, `COc1ccc(CCN2C(=O)/C(=C/c3csc(C#N)n3)SC2=S)cc1OC` is lower in growth: 137% for the first, 80% for the second.

Compared with `O=C(CSc1nnc(-c2ccc3nc(-c4ccccc4)[nH]c3c2)o1)Nc1ccc(Cl)cc1`, `Cc1ccc(-c2nc3ccc(C(=O)N=Nc4c(O)[nH]c5ccc(Br)cc45)cc3[nH]2)cc1` is higher in growth: 101% for the first, 137% for the second.

Compared with `O=C(c1ccc(O)cc1)C1[C@H](c2ccc(Br)cc2)[C@@H](c2ccccc2)NC12C(=O)Nc1ccccc12` (stereo not given in full), `Cc1ccc(-c2cc(C(=O)N=Nc3c(O)[nH]c4ccc(Br)cc34)c3ccccc3n2)cc1` is higher in growth: 37% for the first, 125% for the second.

Compared with `O=C(CN1CCN(c2ncnc3c2cnn3-c2ccccc2)CC1)Nc1nncs1`, `CN1CCN(c2ccc(Nc3nc(NCCCNC(=O)c4ccccc4)c4sccc4n3)cc2)CC1` is higher in growth: 49% for the first, 141% for the second.

Compared with `C[C@H]1[C@H](C)CC[C@]2(COC(=O)CCC(=O)NCC#CCN3CCNCC3)CC[C@]3(C)C(=CC[C@@H]4[C@@]5(C)CCCNC(C)(C)[C@@H]5CC[C@]43C)[C@H]12`, `C=C1CCC2C3(C)COC(c4c(F)cccc4F)OC3CCC2(C)C1C/C=C1/C(=O)OCC1O` (stereo not given) is higher in growth: 111% for the first, 141% for the second.

Going from `Cc1cc(=O)oc2cc(OCCCCOc3ccc(/C=C/C(=O)Nc4cccc(Cl)c4)cc3)ccc12` to `COc1cccc(COc2ccc(/C=C3\Oc4cc(O)ccc4C3=O)cc2)c1`, the growth rises from 80.7% to 131%.

Compared with `CC(C)Sc1nc(NC2CC2)c(C#N)c(-c2ccccc2)n1`, `C=C1CCC2C3(C)COC(c4c(F)cccc4F)OC3CCC2(C)C1CC(O)C1=CCOC1=O` (stereo not given) is higher in growth: 99.3% for the first, 134% for the second.

Going from `COc1cc2c3c(n(CCCNCCO)c(=O)c2cc1OC)-c1nc2c(cc1C3=O)OCO2` to `COc1ccc(/C=C/C(=O)c2ccc(S(=O)(=O)NCCNc3nc(Nc4ccc(F)cc4)nc(N(C)C)n3)cc2)cc1`, the growth falls from 69.3% to 47.9%.

Compared with `COc1ccc2[nH]cc(/C=N/Nc3cccc(Cl)n3)c2c1`, `CCCCOc1ccc(Nc2nc3ccccc3nc2Nc2ccc(OCCCC)cc2)cc1` is lower in growth: 120% for the first, 105% for the second.

For `CC(=C(c1ccc(OCCN2CCCCCC2)cc1)c1ccc(OCCN2CCCCCC2)cc1)c1ccc(Cl)cc1`, the growth was -90.9% (active).
In the case of `CC(=O)NCC1=C(C)C=C2C(=O)[C@](C)(O)C3(CC3)C(C)=C21`, the growth is reported as -70.4% (active).
With `Cc1noc2c(Cc3ccccc3)nn(CC(=O)N/N=C/c3ccc(F)cc3)c(=O)c12` the growth was -20% (active).
With `O=C(c1ccc(Cl)cc1)C1[C@H](c2ccc(Br)cc2)[C@@H](c2ccccc2)NC12C(=O)Nc1ccc(Br)cc12` (stereo not given in full) the growth was -17.1% (active).
In the case of `O=c1oc2ccc(-c3ccc(F)cc3F)cc2c(=O)n1-c1ccc(F)cc1`, the growth is reported as -17.2% (active).
In the case of `COc1cccc2nc(Nc3cccc(NC(=O)c4ccc(CN5CCCN(C)CC5)c(C(F)(F)F)c4)c3)ccc12`, the growth is reported as -91% (active).
For `COc1cc(NC(=O)c2cc(-c3ccc(F)cc3F)ccc2O)cc(OC)c1OC`, the growth was -1.46% (active).
With `Cc1noc2c(Cc3ccccc3)nn(CC(=O)N/N=C/c3ccc(Cl)cc3)c(=O)c12` the growth was -58.1% (active).
With `O=C(NO)c1ccc(Cn2ccc3c(Nc4ccccc4)ncnc32)cc1` the growth was -14.2% (active).
For `O=C(c1ccc(Cl)cc1)C1[C@H](c2ccc(Br)cc2)[C@@H](c2ccccc2)NC12C(=O)Nc1ccccc12` (stereo not given in full), the growth was -23.5% (active).
